Assay outcomes as filed in PubChem.
An excerpt weighted towards active compounds, which were near 6.8% of everything screened.
Autofluor 339 = intrinsic fluorescence of library compounds, ex339/em460 – biochemical, MLSMR library, data from DPM-DC assay, artefact control, profiling panel | compound autofluorescence, ex339/em460 nm, NADH buffer; stronger effect = higher value; 1 = no-compound wells, NADH background | fluorescence fold increase at 10 µM | 65,000 compounds, 5.5% hits;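 active means at 10 µM, mean starting fluorescence two-fold or more over control wells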;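 further: signal is the first read of a kinetic run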
MK inhibit = blocks S. pneumoniae mevalonate kinase; purified MK, PK/LDH-coupled NADH absorbance 340 nm; inhibition, % at 10 µM; 65,000 compounds, 0.48% hits;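 active means ranked among the strongest by inhibition in the single 10 µM screen, a fixed top-ranked set picked for dose follow-up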
Spn DPM-DC inh = S. pneumoniae DPM-DC inhibition | purified DPM-DC, PK/LDH coupled NADH fluorescence | calls only at 10 µM | 65,000 compounds, 0.49% hits | AID 556;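 active means the 320 compounds with the highest percent inhibition in the single-dose primary screen, excluding strongly autofluorescent ones, cut at about 32% in these data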;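 further: kinetic rate of NADH fluorescence loss reporting ADP formed by the decarboxylase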
A340 absorber = compound absorbs light at 340 nm. compound absorbance at 340 nm, fold over control. fold change at 10 µM. 65,000 tested, under 10 active;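 active means at 10 µM dose, initial 340 nm absorbance at least 2 fold that of control wells; inactive means change under 2 fold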;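 further: initial absorbance extrapolated from kinetic A340 decline of NADH oxidation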
PMK inhibit = blocks S. pneumoniae phosphomevalonate kinase. AID 539. 65,000 compounds, 0.49% hits. inhibition, % at 10 µM. purified PMK, PK/LDH-coupled NADH absorbance 340 nm;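 active means top-ranked compounds by inhibition in the single 10 µM screen, taking a fixed number of the strongest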
NADH enzymes = inhibitors of enzymes used to reach an NAD/NADH endpoint | coupled PK/LDH NADH assays, four targets | IC50, µM (top dose mostly 10 µM) | 65,000 compounds, 0.02% hits | AID 774;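 active means single-dose screening hits from any of four coupled enzyme assays that gave an IC50 when retested across doses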;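 further: the DPM-DC format reads NADH fluorescence rather than 340 nm absorbance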
Hits are given with their value; - = inactive; . = no result given; + = active, no number.

SMILES	Autofluor 339	MK inhibit	Spn DPM-DC inh	A340 absorber	PMK inhibit	NADH enzymes
CCCN(CCC)CCCNC(=O)c1cc2c(=O)n(C)c3ccccc3c2n1C	-	-	-	-	-	-
O=C(Nc1ccc2oc(-c3ccccc3)nc2c1)c1ccncc1	-	-	-	-	-	-
Fc1ccc(Cn2nnnc2CN2CCc3ccccc3C2)cc1	-	-	-	-	-	-
CCOC(=O)C1=C(C)NC(C)=C(C(=O)OC)C1c1cccc(Cl)c1Cl (centres undefined)	-	-	-	-	-	-
O=c1[nH]c(Cn2nnc(-c3ccccc3)n2)nc2scc(-c3ccccc3)c12	-	-	-	-	-	-
CCOC(=O)N1CCN(c2ncnc3c2[nH]c2ccc(OC)cc23)CC1	2.5	-	.	-	-	-
COc1cccc2[nH]c3c(N4CCCC(C)C4)ncnc3c12 (centres undefined)	3.4	-	.	-	-	-
O=S(=O)(c1ccccc1F)N(Cc1ccco1)Cc1nnc(-c2ccccc2Br)o1	-	-	-	-	-	-
CSc1ccccc1C(=O)NCc1ccc2c(c1)OCO2	-	-	-	-	-	-
CCOC(=O)c1cn(CC)c2cc(N3CCSCC3)c(F)cc2c1=O	2.9	-	-	-	-	-
Cc1cccc(NS(=O)(=O)c2cccc3cccnc23)n1	-	-	-	-	-	-
COc1cc(-n2c3nc4ccccc4nc3c3c(=O)n(Cc4ccco4)cnc32)cc(OC)c1OC	-	-	-	-	-	-
c1csc(-c2ncc3ccccn23)c1	3.38	-	.	-	-	-
COc1nc(-c2ccc(Cl)cc2)ccc1-c1noc(-c2ccncc2)n1	2.8	-	-	-	-	-
COc1cc2c(cc1NC(=O)c1ccc3c(c1)OCO3)oc1ccccc12	3.04	-	+	-	-	-
Cc1ccc(-n2nc(-c3ccc(N)cc3)cc2N)cc1	-	-	-	-	-	-
COc1cccc(-n2nnnc2SCC(=O)c2cc(OC)ccc2OC)c1	2.4	-	-	-	-	-
CCOC(=O)c1[nH]c2ccccc2c1NC(=O)c1ccc2c(c1)OCO2	-	-	-	-	-	-
Cc1cc(C(=O)OCCO)c(C#N)c(N)n1	2.9	-	.	-	-	-
O=C(CN1C(=O)c2ccccc2S1(=O)=O)Nc1cccnc1	-	-	-	-	-	-
CCOc1cc(C2/C(=C(/O)c3ccc(OC(C)C)cc3)C(=O)C(=O)N2CCCOC)ccc1O (centres undefined)	-	-	-	-	-	-
COc1cc2nc(N(C)C)nc(N)c2cc1OC	5	-	.	-	-	-
CCOC(=O)c1c(C)oc2ccc(NS(=O)(=O)c3ccc4c5c(cccc35)C(=O)N4)cc12	-	-	-	-	-	-
O=C(c1cc2c(ccc3ccccc32)oc1=O)N1CCN(CCO)CC1	2.1	-	.	-	-	-
Cn1nnc2c(NCc3ccco3)nccc21	2.11	-	.	-	-	-
SMILES	Autofluor 339	MK inhibit	Spn DPM-DC inh	A340 absorber	PMK inhibit	NADH enzymes
COc1ccc(C2CC(c3cccc(OC)c3OC)n3nnnc3N2)cc1 (centres undefined)	-	-	-	-	-	-
Cc1ccc(Cl)cc1NC(=O)Cn1cc2c(n1)CCCC2	-	-	-	-	-	-
CCOC(=O)c1ccc(Nc2cc(C)nc(N3CCOCC3)n2)cc1	3	-	-	-	-	-
COc1ccc2nc(NCCCNC(=O)c3cc(OC)c(OC)c(OC)c3)c(C#N)cc2c1	3.1	-	.	-	-	-
CN1CCN(S(=O)(=O)c2ccc3c4c(cccc24)C(=O)N3)CC1	2.1	-	.	-	-	-
Cc1oc(C(=O)O)cc1COc1ccc2c(C)cc(=O)oc2c1	2.1	-	-	-	-	-
COc1cccc2cc(C(=O)n3ccc(C)n3)c(=O)oc12	-	-	-	-	-	-
CCOC(=O)N1CCN(S(=O)(=O)c2ccc(F)cc2)CC1	-	-	-	-	-	-
COc1cc2[nH]c3c(N4CCN(c5ccccn5)CC4)ncnc3c2cc1OC	3.7	-	.	-	-	-
Cc1csc(NC(=O)CSc2nnc3ncccn23)n1	-	-	-	-	-	-
CCSc1nc2c(c(=O)[nH]1)C(C(C)C)C(C#N)=C(N)O2 (centres undefined)	-	-	-	-	-	-
CCCCCn1c(=NC(=O)c2ccco2)c(C(=O)OCC)cc2c(=O)n3ccccc3nc21	3	-	-	-	-	-
O=C(CN1CCCC1)Nc1ccc(-c2nc3cc(NC(=O)CN4CCCC4)ccc3o2)cc1	3.7	-	.	-	-	-
COc1ccc(C2C(C(=O)N3CCOCC3)=C(C)NC3=C2C(=O)CC(C)(C)C3)c(OC)c1 (centres undefined)	4.8	-	.	-	-	-
O=C1Nc2ccc(S(=O)(=O)N3CCCCCC3)c3cccc1c23	2.1	-	.	-	-	-
CCOc1ccc(C2C(C#N)=C(N)Oc3cc(C)n(CCN(C)C)c(=O)c32)cc1OCC (centres undefined)	-	-	-	-	-	-
COc1nc(-c2ccc(C)cc2)ccc1-c1noc(-c2cccnc2)n1	3.5	-	.	-	-	-
CCCCn1c(=NC(=O)c2ccc3c(c2)OCO3)c(C#N)cc2c(=O)n3cccc(C)c3nc21	2.3	-	-	-	-	-
Cc1cc(-c2ccccc2)c(C#N)c(N)n1	2.4	-	.	-	-	-
Cc1cc(C)n(CCCNC(=O)c2ccc(S(=O)(=O)NCc3ccco3)cc2)n1	-	-	-	-	-	-
CCN1CCN(C(c2ccccc2OC)c2nnnn2C2CCCCC2)CC1 (centres undefined)	-	-	-	-	-	-
COc1ccc(-c2nc(C#N)c(NCc3ccccc3Cl)o2)cc1	3.1	-	-	-	-	-
CN(C)C(=O)CSc1cccc2cccnc12	3.85	-	.	-	-	-
Cc1cc2nc(-c3ccc(SCC(=O)N4CCN(C(=O)c5ccco5)CC4)nc3)[nH]c2cc1C	4.4	-	.	-	-	-
CCCCS(=O)(=O)Nc1ccc2ncn(C)c(=O)c2c1	3.5	-	.	-	-	-
SMILES	Autofluor 339	MK inhibit	Spn DPM-DC inh	A340 absorber	PMK inhibit	NADH enzymes
CCn1cc(C(=O)O)c(=O)c2cc(F)c(N3CCN(C(=O)Nc4ccccc4)CC3)cc21	-	-	-	-	-	-
COc1ccc(-c2nn3c(-c4ccco4)nnc3s2)cc1OC	-	-	+	-	-	-
COCCCNC(=O)c1cc2c(=O)n3cccc(C)c3nc2n(C(C)C)c1=N	5.1	-	.	-	-	-
CCOC(=O)C1CCN(S(=O)(=O)c2ccc(-c3nc4ccccc4s3)s2)CC1	2.17	-	-	-	-	-
COc1ccc2c(c1)c(C(O)CN1CCN(Cc3ccc4c(c3)OCO4)CC1)c(C)n2C (centres undefined)	-	-	-	-	-	-
O=C(O)c1cnn2c(C(F)(F)F)cc(-c3ccco3)nc12	-	-	-	-	-	-
Nn1c(SCC(=O)NC2CCCc3ccccc32)nnc1-c1cccs1 (centres undefined)	-	-	-	-	-	-
O=C(Nc1ccc(N2CCN(Cc3ccccc3)CC2)cc1)c1ncn[nH]1	-	-	-	-	-	-
CC1(C)Cc2c(C#N)c(N3CCCC3)nc(-c3ccco3)c2CO1	2.2	-	.	-	-	-
